According to PubChem BioAssay AID1053127 (Broad Institute, 2014):
Results with a measured potency or affinity are listed apart. The source made the active and inactive calls.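 The calls were made as follows: active = compounds whose fitted curve of lowered CTGF expression reaches half effect within a set concentration limit; inconclusive = flat moderate drop in CTGF, or unreliable curve fit; inactive = the rest.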

Test: YAP1 overexpression rescue of CTGF inhibition – DLD1 cells, RT-qPCR, cherry-pick, mechanism study for YAP1 pathway inhibitor project, dose response (AID 1053127)
Conditions: DLD1 YAP1-overexpressing, CTGF mRNA qPCR, 24 h; series mostly up to 26 µM

outcome, inactive:
C[C@@H]1CN([C@H](C)CO)S(=O)(=O)c2ccc(C#Cc3ccccc3F)cc2O[C@@H]1CN(C)C(=O)Cc1cccnc1
CC(C)NC(=O)N[C@@H]1CC[C@H](CC(=O)NCCCN(C)C)O[C@@H]1CO
C/C=C/c1cccc(-c2nc(C(=O)Nc3nccs3)cc3c2[C@@H](CCO)N(C(=O)NC(C)C)C3)c1
C[C@@H]1CN([C@H](C)CO)C(=O)c2ccccc2-c2ccccc2CO[C@@H]1CN(C)Cc1ccc2c(c1)OCCN2C
O=C(Nc1ccc2c(c1)[C@H]1C[C@@H](CC(=O)N3CCc4ccccc4C3)O[C@H](CO)[C@H]1O2)c1ccc2c(c1)OCO2
C[C@@H]1CN([C@H](C)CO)S(=O)(=O)c2ccc(C#Cc3cccc(F)c3)cc2O[C@@H]1CN(C)S(=O)(=O)c1cn(C)cn1
CCc1nc(N2[C@H](CO)[C@@H](c3ccccc3-c3ccc(F)cc3)[C@@H]2C#N)sc1C
CC(C)(C)[S@](=O)N1Cc2cc(C(=O)NCCc3ccncc3)nc(-c3cccc(-c4cccc(C#N)c4)c3)c2[C@@H]1CCO
COc1ccc2c3c([nH]c2c1)[C@H](CO)NCC31CCN(C(=O)Cc2cccnc2)CC1
CN1C(=O)c2cc(NC(=O)Cc3cccs3)ccc2OC[C@@H]2O[C@@H](CC(=O)NCCc3ccncc3)CC[C@H]21
C[C@H](CO)N1C[C@H](C)[C@H](CN(C)Cc2ccc(Oc3ccccc3)cc2)OCc2ccccc2-c2ccccc2C1=O
COc1ccc([C@H]2C/C=C\C[C@@H](c3ccc4c(c3)OCO4)NC(=O)[C@@H](c3ccccc3)CC(=O)N2)c(OC)c1
